Assay outcomes as filed in PubChem.
Most compounds without a hit are left out; they make up all but 21% or so of the library.
SARS PLP yeast = qHTS of Yeast-based Assay for SARS-CoV PLP; Potency, µM (series often up to 32.9 µM), for inactives: at the top dose activity, positive = growth rescue, hits mostly activators; 0.19% of 330,000 active; S. cerevisiae expressing SARS-CoV PLpro, growth rescue; AID 485353, 2010; calls by dose curve; also: potency is read from the fitted curve at half-maximal effect; 0% is about no effect; nearly all actives have a fitted effect of over 55% in size
Shiga inhibitor = A qHTS for Small Molecule Inhibitors of Shiga Toxin | Vero cells, Shiga toxin protein synthesis inhibition reporter | inhibition, % at 38.7 µM | 9.2% of 290,000 active | AID 2315, 2010; in the data active = inhibition mostly above about 28%, no sharp cut-off; inactive = mostly below about 43%; also: 0% is about no effect
NS1 function inh = qHTS Assay for Inhibitors of Influenza NS1 Protein Function. Potency, µM (doses to about 46.1 µM), for inactives: at the top dose activity, positive = more growth. 0.4% of 270,000 active; calls by dose curve; also: potency is read from the fitted curve at half-maximal effect; actives are rising curves; nearly all actives have a fitted effect of over 50% in size
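Recovery from NS1-induced slow growth read by OD600 in budding yeast switched to galactose assay medium (pH 6.0, -URA) at 1:100 dilution. Compound 23 nl per well; the matching strain lacking NS1 serves as control.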
CHX counter = Cycloheximide Counterscreen for Small Molecule Inhibitors of Shiga Toxin; cell reporter, cycloheximide protein synthesis inhibition counterscreen; max response, %; 12% of 300,000 active; AID 2314, 2010; in the data active = max response mostly above about 13%, no sharp cut-off; inactive = mostly below about 14%; also: read at 38.3 µM for the half of the compounds with a filed dose; 0% is about no effect
Pf growth 48h = Primary qHTS for delayed death inhibitors of the malarial parasite plastid, 48 hour incubation | Potency, µM (doses to about 28.7 µM), inactives show at the highest dose activity change, negative = inhibition, most hits filed as inhibitors | 5.9% of 310,000 active | AID 504832, 2011 | P. falciparum luciferase growth in erythrocytes, 48 h; also: potency is read from the fitted curve at half-maximal effect; % is scaled to controls: 0 for no effect and ±100 for the full control effect
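Compounds are pin-transferred into medium, infected erythrocytes (2% hematocrit, 0.1% parasitemia final) are added, and plates sit one parasite generation at 37 C in 5% CO2. Detection reagent is then added and luminescence measured.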
Pf growth 96h = Primary qHTS for delayed death inhibitors of the malarial parasite plastid, 96 hour incubation | P. falciparum luciferase reporter growth, 96 h | Potency, µM (highest dose often 28.7 µM), for inactives: at the top dose activity change, negative = inhibition, usual class: inhibitors | 6.9% of 320,000 active; also: potency is read from the fitted curve at half-maximal effect; % is scaled to controls: 0 for no effect and ±100 for the full control effect
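Two parasite generations (96 h, 37 C, 5% CO2) of compound exposure in infected erythrocytes (0.05% parasitemia, 2% hematocrit). Luciferase-reporter P. falciparum; decreased luminescence indicates inhibited growth, aimed at apicoplast-acting delayed death.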
Active calls of the source: *; i = inactive; u = inconclusive; x = no result given. Unless noted, calls follow the shape of the dose curve; as a rule, active = well fitted inhibition curve with a large enough effect; inconclusive = small, poorly fitted or top-dose-only effect, or another doubt; inactive = no such curve, though single readings can be large or run the other way.

SMILES | SARS PLP yeast | Shiga inhibitor | NS1 function inh | CHX counter | Pf growth 48h | Pf growth 96h
FC(F)(F)c1cccc(-c2noc(CN3CCOCC3)n2)c1 | 11% | 8 | -3% | 15 | 12% | 34%
Cc1ccc(N2C(=O)N(CC(=O)Nc3ccc(C)cc3C)C(=O)C2C)cc1 (stereo not given) | 0% | 31 | x | 18 | 0% | 5%
O=C(Cn1ncc2c3ccccc3n(Cc3ccccc3)c2c1=O)N1CCC2(CC1)OCCO2 | -5% | 30 | 6% | 29* | u | 1%
CC(C)C(NC(=O)c1ccccc1F)C(=O)OCC(=O)c1ccc(F)cc1 (stereo not given) | -11% | 94* | -11% | 62* | 61% | 51%
Cc1oc(-c2ccccc2Cl)nc1CS(=O)(=O)CC(=O)NCCN1CCOCC1 | 0% | 1 | 1% | -2 | 5% | 6%
O=[N+]([O-])c1cccc(-c2ccc(SCc3cccnc3)nn2)c1 | -10% | 52 | x | 44* | 10% | 98%
COc1ccc(C(=O)NC(=S)NCc2ccco2)cc1OC | -9% | -8 | 28% | -1 | 0% | 7.4µM*
Cc1ccc(C2(C)NC(=O)N(CC(=O)NCc3ccccc3Cl)C2=O)cc1 (stereo not given) | -1% | 2 | -2% | 12* | -7% | -12%
CC(C)NS(=O)(=O)c1ccc(NC(=O)Cc2cccs2)cc1 | 19% | 40* | 13% | 24* | 39% | 73%
O=C(NCCN1CCCCC1)Nc1ccc(F)cc1 | 2% | -8 | -4% | -4 | 7% | u
CCn1c(C(=O)O)c(CC(=O)Nc2cccc(C(F)(F)F)c2)c2ccccc21 | 0% | -1 | 11% | -4 | -7% | 0.74µM*
Cc1cnc(NC(=O)c2cc3c(C)nn(Cc4ccccc4Cl)c3s2)s1 | -8% | -1 | 7% | 17 | 7.4µM* | 13µM*
CS(=O)(=O)c1ccc([C@@H](O)[C@@H](CF)NC(=O)C(Cl)Cl)cc1 | x | x | x | x | 12µM* | 3.3µM*
COC1=C/C(=C/c2c(O)c(C#N)c3ccccn23)C=CC1=O | -1% | 73* | 7% | 56* | 143% | 162%
Cc1nn(Cc2ccccc2Cl)c(C)c1C(=O)NCCN1C(=O)S/C(=C\c2ccccc2)C1=O | -11% | 4 | 1% | 0 | u | -19%
CC(C)CCCN1C(N(C)C)=NC[C@@H]1C | 0% | x | x | x | -10% | 67%
Cc1ccc(NC(=O)CCN2C(=O)c3ccncc3C2=O)cc1 | 4% | -15 | 5% | 0 | 34% | 3%
O=C(Cn1c(-c2ccccc2)noc1=O)NCc1ccccc1 | 8% | -17 | -7% | 11 | u | 1%
Cn1cc(SCC(=O)Nc2ccc3c(c2)OCO3)c2ccccc21 | -8% | 11 | -81% | 3 | x | u
Nc1nc2c(s1)CCc1c-2cnn1-c1ccccc1 | -31% | 151* | -134% | 46* | -7% | -13%
CCN1C(=O)c2cccc3c(S(=O)(=O)N(C(C)=O)c4ccc(OC(C)=O)cc4)ccc1c23 | -2% | x | x | x | x | x
COc1ccc(/C=C/C(=O)OCC(=O)Nc2c(C)cccc2C)cc1 | 2% | 18 | x | 13 | u | 10%
COc1ccc(C(=O)Nc2ccc(Cl)cc2C(=O)NCc2ccco2)cc1 | -1% | 21 | 13% | 14* | u | u
COc1ccc(-c2cc(C(=O)N3CCN(c4ccc(F)cc4)CC3)no2)cc1OC | 1% | -5 | -3% | 1 | -28% | 59%
COc1cc(Cl)c(C)cc1NC(C)C(=O)Nc1cc(C(F)(F)F)ccc1N1CCOCC1 (stereo not given) | 19% | -9 | 16% | 1 | 0.15µM* | 0.066µM*
SMILES | SARS PLP yeast | Shiga inhibitor | NS1 function inh | CHX counter | Pf growth 48h | Pf growth 96h
COc1ccc([N+](=O)[O-])cc1-c1[nH]c(-c2ccc(C(=O)O)cc2)nc1-c1ccccc1 | -9% | -9 | 13% | 1 | 8.3µM* | u
Cc1nc2ccc(NC(=O)COc3ccccc3C)cc2s1 | -6% | 64* | x | 34* | 26% | -47%
CCOP(=O)(OCC)c1nc(-c2cccc3ccccc23)oc1NCc1ccc(OC)cc1 | 0% | 1 | x | 4 | u | 13µM*
Cc1ccc(OCCC(=O)N(CCC(C)C)c2c(N)n(Cc3ccccc3)c(=O)[nH]c2=O)cc1 | -1% | x | x | x | 10µM* | u
Cc1ccnc(NC(=O)c2cc3cc(F)ccc3s2)c1 | 1% | 83* | -15% | 45* | -3% | -75%
COc1ccc(C(CNC(=O)c2ccc(C)o2)N2CCOCC2)cc1 (stereo not given) | -2% | x | x | x | -28% | 14%
O=[N+]([O-])c1ccc(CSC2=NCCN2)cc1 | 0% | x | 3% | 2 | 30% | 12%
Cc1c(C(=S)NC(=O)C2CC2)c(=O)n(-c2ccccc2)n1C | 1% | -8 | x | 7 | -30% | 15µM*
Cc1ccc(CNC(=O)Nc2ccc(Cl)cc2)cc1 | -2% | 20 | -16% | 17* | 55% | 3%
CC(=O)Nc1ccc(S(=O)(=O)NCc2cn3ccsc3n2)cc1 | 1% | -5 | 2% | -3 | 12% | 114%
Cc1c(-c2ccccc2)nc(-c2ccccc2)[nH]c1=O | 5% | -3 | 1% | 0 | 19% | 52%
COCCCN(C(=O)C(C)Oc1ccc(Br)cc1)c1c(N)n(Cc2ccccc2)c(=O)[nH]c1=O (stereo not given) | -4% | x | x | x | 13µM* | u
O=C(O)c1cc2c(cc1NC(=O)C1CCCC1)OCCO2 | 0% | x | x | x | 23% | 33%
C[C@H](CO)NC(=O)[C@H](C)[C@H]1C[C@]1(C)[C@H](NC(=O)OCc1ccccc1)c1ccccc1 | 18% | -15 | -10% | -3 | 3% | 1%
COc1ccc(OC)c(NC(=O)CSc2nc3ccccc3cc2Cc2ccccc2)c1 | 7% | 6 | 16% | -2 | u | 6.6µM*
c1ccn2cc(C34CC5CC(CC(C5)C3)C4)nc2c1 | 2% | 64 | x | 15 | u | -12%
CN1C(=S)SC(/[N+]([O-])=C/c2cccnc2)C1(C)C (stereo not given) | 2% | -9 | u | -2 | 12% | 3.7µM*
